According to the supplement of paper PMC4206461:
Values without a mark were called inactive.

Tests used:
[1] = system: Pseudomonas aeruginosa PA14 dppA1-A5 penta mutant + pBBR5.DppA1 (PA14_58350); experiment: respiration area under curve with compound as sole nitrogen source, 24 h (OmniLog AUC (arbitrary units)); higher = more respiration / better utilisation as nitrogen source, active = 2000 or more
Method: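 Biolog Phenotype MicroArray plates PM6-PM8: each di/tripeptide is the sole nitrogen source. Tetrazolium reduction was read in the OmniLog for 24 h at 37°C and summarised as area under the respiration curve (arbitrary units). Values below 2000 count as no respiration. Strain is the SBP penta mutant complemented with DppA1 on a plasmid under its native promoter. Lys/His/Cys peptides are excluded.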

[2] = system: Pseudomonas aeruginosa PA14 wild type; experiment: as above
Method: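 Biolog Phenotype MicroArray plates PM6-PM8: each di/tripeptide is the sole nitrogen source (IF-0 medium with succinate/ferric citrate and dye mix A). Tetrazolium reduction was read in the OmniLog every 15 min for 24 h at 37°C and summarised as area under the respiration curve (arbitrary units). The paper counts values below 2000 as no respiration and above 8000 as solid respiration. Replicate datasets are averaged.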

[3] = system: Pseudomonas aeruginosa PA14 dppBCDF deletion mutant; experiment: respiration area under curve with compound as sole nitrogen source, 24 h (OmniLog AUC (arbitrary units)); higher = more respiration / better utilisation as nitrogen source, active = 2000 or more; extreme values may be limits of the assay
Method: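 Biolog Phenotype MicroArray plates PM6-PM8: each di/tripeptide is the sole nitrogen source. Tetrazolium reduction was read in the OmniLog every 15 min for 24 h at 37°C and summarised as area under the respiration curve (arbitrary units). Values below 2000 count as no respiration. Strain is the dipeptide ABC transporter deletion mutant.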

SMILES | respiration area under curve [1] | respiration area under curve [2] | respiration area under curve [3]
N[C@@H](CCC(=O)O)C(=O)N[C@@H](CCC(=O)O)C(=O)O (plate: PM6) | 263 |  | 
C[C@@H](O)[C@H](N)C(=O)N[C@@H](CC(=O)O)C(=O)O (plate: PM8) |  | 5680 (active) | 0
C[C@H](NC(=O)CN)C(=O)O (plate: PM6) | 2380 (active) |  | 
NC(=O)CC[C@H](N)C(=O)N[C@@H](CCC(=O)O)C(=O)O (plate: PM8) | 7630 (active) | 9650 (active) | 
C[C@@H](N)C(=O)NCC(=O)O (plate: PM8) | 5420 (active) | 6030 (active) | 
N[C@@H](CO)C(=O)N[C@@H](CC(=O)O)C(=O)O (plate: PM8) | 2890 (active) |  | 
C[C@@H](O)[C@H](NC(=O)CN)C(=O)O (plate: PM6) | 2750 (active) | 5430 (active) | 
N[C@@H](Cc1ccc(O)cc1)C(=O)N[C@@H](CCC(=O)O)C(=O)O (plate: PM7) | 4690 (active) |  | 
N[C@@H](Cc1ccccc1)C(=O)N[C@@H](CC(=O)O)C(=O)O (plate: PM8) | 2600 (active) | 2860 (active) | 
NCC(=O)N[C@@H](Cc1ccc(O)cc1)C(=O)O (plate: PM6) | 1420 |  | 
NC(N)=NCCC[C@H](NC(=O)[C@@H](N)Cc1c[nH]c2ccccc12)C(=O)O (plate: PM7) | 12000 (active) | 13500 (active) | 
NCC(=O)N[C@@H](CC(=O)O)C(=O)O (plate: PM8) | 4090 (active) | 5610 (active) | 
CSCC[C@H](NC(=O)[C@@H](N)CCCN=C(N)N)C(=O)O (plate: PM6) | 9220 (active) |  | 
CC(C)C[C@@H](N)C(=O)NCC(=O)O (plate: PM8) | 0 |  | 
N[C@@H](Cc1ccc(O)cc1)C(=O)N[C@@H](Cc1c[nH]c2ccccc12)C(=O)O (plate: PM7) | 2730 (active) | 3280 (active) | 
C[C@H](N)C(=O)N[C@@H](CC(=O)O)C(=O)O (plate: PM8) | 9070 (active) | 10500 (active) | 
NCC(=O)N[C@@H](CCCN=C(N)N)C(=O)O (plate: PM6) | 7640 (active) |  | 
CSCC[C@H](N)C(=O)N[C@@H](CC(C)C)C(=O)O (plate: PM7) | 1540 | 2580 (active) | 
CSCC[C@H](NC(=O)CN)C(=O)O (plate: PM6) | 50.7 | 327 | 

SMILES | respiration area under curve [1] | respiration area under curve [2] | respiration area under curve [3]
NC(=O)CC[C@H](NC(=O)[C@@H](N)CC(=O)O)C(=O)O (plate: PM8) | 7700 (active) | 9700 (active) | 
N[C@@H](CO)C(=O)N[C@@H](Cc1ccccc1)C(=O)O (plate: PM7) | 6220 (active) | 7090 (active) | 
N[C@@H](CCC(=O)O)C(=O)N[C@@H](Cc1ccc(O)cc1)C(=O)O (plate: PM6) | 1030 |  | 
CC(C)C[C@H](NC(=O)[C@@H](C)N)C(=O)O (plate: PM8) | 286 |  | 
CC[C@H](C)[C@H](N)C(=O)N1CCC[C@H]1C(=O)O (plate: PM6) | 5060 (active) |  | 
CCC(C)C(N)C(=O)NC(CC(N)=O)C(=O)O (stereo not drawn) (plate: PM8) | 7760 (active) |  | 
NCC(=O)NCC(=O)N[C@@H](Cc1ccccc1)C(=O)O (plate: PM8) | 3750 (active) | 9740 (active) | 
N[C@@H](CC(=O)O)C(=O)N[C@@H](CC(=O)O)C(=O)O (plate: PM6) | 197 | 119 | 
CC[C@H](C)[C@H](N)C(=O)N[C@@H](CCC(N)=O)C(=O)O (plate: PM6) | 5000 (active) | 7450 (active) | 
C[C@H](N)C(=O)N[C@@H](CC(N)=O)C(=O)O (plate: PM6) | 7840 (active) |  | 
C[C@H](N)C(=O)N[C@@H](C)C(=O)N[C@@H](C)C(=O)O (plate: PM8) | 8340 (active) |  | 
NCC(=O)N[C@@H](Cc1ccccc1)C(=O)N[C@@H](Cc1ccccc1)C(=O)O (plate: PM8) | 5190 (active) | 8980 (active) | 
CC[C@H](C)[C@H](NC(=O)CNC(=O)CN)C(=O)O (plate: PM8) | 2430 (active) |  | 
CC(C)CC(N)C(=O)NC(CC(=O)O)C(=O)O (stereo not drawn) (plate: PM6) | 4660 (active) |  | 
NCC(=O)N[C@@H](Cc1c[nH]c2ccccc12)C(=O)O (plate: PM6) | 49.2 | 755 | 
O=C(O)[C@@H]1C[C@@H](O)CN1C(=O)[C@@H]1CCCN1 (plate: PM7) | 0 | 0 | 
CC[C@H](C)[C@H](N)C(=O)N[C@@H](Cc1c[nH]c2ccccc12)C(=O)O (plate: PM6) | 287 | 1090 | 
CC(C)C[C@H](N)C(=O)N[C@@H](CO)C(=O)O (plate: PM7) | 12700 (active) | 13500 (active) | 
